Sampled rows, rich in hits. Any-hit rate of the full collection: about 7.3%.
RORg inh = blocks mouse ROR gamma transcriptional activity; P51450; Drosophila S2 Gal4-RORgamma UAS-luciferase reporter, 20 h; Potency, µM (series often up to 53.6 µM), usual class: inhibitors; 310,000 tested, 5.4% active; AID 2551; also: nearly all actives have a fitted effect of over 60% in size
Target sequence (P51450 whole entry, looked up, the tested form may be a part): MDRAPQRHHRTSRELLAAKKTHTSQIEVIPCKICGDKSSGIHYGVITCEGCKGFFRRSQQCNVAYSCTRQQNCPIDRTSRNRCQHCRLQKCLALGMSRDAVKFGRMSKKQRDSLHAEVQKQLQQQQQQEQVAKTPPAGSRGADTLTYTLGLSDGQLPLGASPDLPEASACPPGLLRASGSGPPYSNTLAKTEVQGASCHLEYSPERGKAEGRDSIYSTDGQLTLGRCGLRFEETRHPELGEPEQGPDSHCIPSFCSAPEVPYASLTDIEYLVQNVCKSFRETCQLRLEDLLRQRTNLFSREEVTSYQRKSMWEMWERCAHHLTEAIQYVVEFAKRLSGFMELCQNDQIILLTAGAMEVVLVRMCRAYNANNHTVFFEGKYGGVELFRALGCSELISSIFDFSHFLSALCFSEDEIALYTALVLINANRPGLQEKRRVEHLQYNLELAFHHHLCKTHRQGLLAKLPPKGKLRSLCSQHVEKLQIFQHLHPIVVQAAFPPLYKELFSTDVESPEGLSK
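Drosophila S2 cells stably expressing Gal4-DBD/mouse RORγ fusion under metallothionein promoter plus UAS-luciferase; compound 1 h, then 700 uM CuSO4 induction for 20 h at ambient temperature; inhibition read as reduced luminescence.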
Tau ThT inhib = tau fibrillization inhibition (ThT binding); recombinant tau K18 P301L, heparin-induced fibrillization, ThT fluorescence; Potency, µM (titrated, usually from 57.4 µM), hits mostly inhibitors; 270,000 tested, 2.1% active; also: nearly all actives have a fitted effect of over 55% in size
Target sequence (P10636 561-689 P618L limits assumed): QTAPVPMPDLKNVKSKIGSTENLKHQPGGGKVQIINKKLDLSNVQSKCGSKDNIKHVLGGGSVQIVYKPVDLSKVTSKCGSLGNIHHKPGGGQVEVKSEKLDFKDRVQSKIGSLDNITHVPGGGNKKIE
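Tau K18 P301L fragment (15 uM unlabeled plus 0.24 uM Alexa 594-labeled) in 100 mM sodium acetate pH 7 with compound, fibrillization induced by 20 uM heparin for 6 hr at 37 C. Thioflavin T (30 uM) added, fluorescence read after 1 hr (ex 450, em 510 nm).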
VP16 counter = Gal4-VP16 reporter inhibition counter-screen; Potency, µM (highest dose often 53.6 µM), hits mostly inhibitors; Drosophila S2 Gal4-VP16 UAS-luciferase, luminescence, 20 h; 310,000 tested, 3.5% active;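 also: Gal4-VP16 expression switched on by copper sulfate through the metallothionein promoter; nearly all actives have a fitted effect of over 50% in size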
Tau fibril FP = blocks human tau fibril formation measured by polarization | P10636 | K18 P301L tau heparin fibrillization, Alexa594 FP, 6 h | Potency, µM (titrated, usually from 57.7 µM), most hits filed as inhibitors | 280,000 tested, 0.39% active | AID 1468; also: nearly all actives have a fitted effect of over 55% in size
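FP of Alexa 594-tau after heparin (20 uM) induction. Substrate: human K18 P301L, 15 uM unlabeled, 0.24 uM labeled. Buffer 100 mM sodium acetate pH 7. 6 hr, 37 C.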
Tau fluor counter = counter-screen for tau fibril formation inhibitors; tau K18 P301L (four-repeat tau fragment) Alexa594 fluorescence, heparin fibrillization; Potency, µM (highest dose often 57.7 µM); 280,000 tested, 0.93% active; AID 1463; also: nearly all actives have a fitted effect of over 55% in size
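Human K18 P301L tau (15 uM unlabeled plus 0.24 uM Alexa 594-labeled, final) in 100 mM sodium acetate pH 7 was mixed with compound and 20 uM heparin and incubated 6 hr at 37 C.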
Of the large screens only hits and unclear results are named; the others gave an inactive call; ! = repeats disagree; [ ] = another dose, or the depositor's remark. Calls follow the shape of the dose curve; as a rule, active = well fitted curve in the direction sought with a large enough effect; inconclusive = small, poorly fitted or top-dose-only effect, or another doubt; inactive = no such curve, though single readings can be large; an effect the other way counts as inactive or inconclusive.

COc1cc(-c2nc3ccc(Cl)cn3c2Nc2ccc3c(c2)OCCO3)ccc1O	Tau ThT inhib inconclusive, Tau fluor counter 10µM[quencher] (no result: RORg inh, VP16 counter)
CCOc1cc(C)cc2oc(=O)c3c(c12)CCCC3	none (no result: Tau ThT inhib, Tau fibril FP, Tau fluor counter)
CCC(=Nc1ccc(OC)cc1OC)c1c(O)n(C2CCCCC2)c(=O)[nH]c1=O	RORg inh inconclusive, VP16 counter 6.3µM
CSc1ncc(/C=C2/C(=O)NC(=O)N(c3ccc(C(C)C)cc3)C2=O)cn1	Tau ThT inhib 25µM, Tau fibril FP inconclusive
Cc1ccc(-n2c(/C=C/c3ccccn3)nc3ccccc3c2=O)cc1	none (no result: Tau ThT inhib, Tau fibril FP, Tau fluor counter)
CC(C)(C)c1ccc(O)c(N=Cc2c(O)ccc3ccccc23)c1	RORg inh 13µM, VP16 counter 11µM (no result: Tau ThT inhib, Tau fibril FP, Tau fluor counter)
Nc1nc2c(s1)CCCCCCCCCC2	RORg inh 11µM
O=C(N/N=C\c1ccc(COc2ccc([N+](=O)[O-])cc2)o1)c1cccc(Cl)c1	RORg inh 1.8µM, Tau ThT inhib inconclusive, VP16 counter 2.5µM, Tau fibril FP inconclusive, Tau fluor counter inconclusive
CN1CC[C@@]2(C)c3cc(OC(=O)Nc4ccccc4)ccc3N(C)[C@@H]12	Tau ThT inhib 31.6µM, Tau fibril FP inconclusive, Tau fluor counter inconclusive (no result: RORg inh, VP16 counter)
C=C(C)[C@H]1CC[C@]2(C(=O)O)CC[C@]3(C)[C@@H](CC[C@H]4[C@@]5(C)CC[C@@H](O)C(C)(C)[C@@H]5CC[C@@]43C)[C@H]12	none (no result: Tau ThT inhib, Tau fibril FP, Tau fluor counter)
CC(C)c1ccc(N2C(=O)NC(=O)/C(=C/c3cnc(-c4ccccc4)nc3)C2=O)cc1	Tau ThT inhib 16µM, Tau fibril FP inconclusive
O=C(c1ccc(Cl)cc1)C1CCCN(Cc2ccon2)C1 (configuration not stated)	none
COc1cccc(/C=N/NC(=O)c2c(C)nc3ccc(Br)cn23)c1	RORg inh 14µM, VP16 counter inconclusive
CC/C(CC(c1ccccc1)c1c(O)c2ccccc2oc1=O)=N\NC(N)=S (configuration not stated)	RORg inh 10µM, VP16 counter inconclusive
COc1c(C)cc(C(=O)C2CCCN(Cc3ccccn3)C2)cc1C (configuration not stated)	RORg inh 2µM, VP16 counter 10µM
COC(=O)C12CC3=CCC4C(=O)N(c5ccccc5)C(=O)C4C3Cc3ccccc3[C@@H]1CNC2=O (some centres not stated)	none
COc1cccc(C(=O)C2CCCN(Cc3ccccn3)C2)c1 (configuration not stated)	RORg inh 3.5µM, VP16 counter inconclusive
CCn1ccnc1CN1CCCC(C(=O)c2ccc(OC)cc2OC)C1 (configuration not stated)	RORg inh 3.5µM, VP16 counter 6.3µM
COc1ccc(CCn2c(NN=C3CCCCC3)nc3c2c(=O)[nH]c(=O)n3C)cc1	Tau ThT inhib 28µM, Tau fibril FP inconclusive, Tau fluor counter inconclusive
ClCCCCl	none (no result: Tau ThT inhib, Tau fibril FP, Tau fluor counter)
Cc1cccc(-n2c(O)c(/C=N/Nc3nc4c(c(=O)n(C)c(=O)n4C)n3C)c(=O)[nH]c2=S)c1	Tau ThT inhib 13µM, Tau fibril FP inconclusive, Tau fluor counter inconclusive
COC(=O)C1C=C2c3cccc4[nH]cc(c34)CC2N(C)C1 (configuration not stated)	Tau ThT inhib 17.8µM, Tau fibril FP inconclusive, Tau fluor counter inconclusive
O=C(N/N=C/c1cccc([N+](=O)[O-])c1)c1cnccn1	RORg inh inconclusive
CN(C)C(=O)Oc1c(Cl)cc(Cl)c2cccnc12	none
CCc1ccc(N2C(=O)NC(=O)/C(=C\c3cccn3CCOc3ccc(C(C)C)cc3)C2=O)cc1	Tau ThT inhib inconclusive, VP16 counter 0.4µM
N#CC(C#N)=C(C#N)c1ccc(Nc2ccccc2)cc1	RORg inh inconclusive, VP16 counter 14µM (no result: Tau ThT inhib, Tau fibril FP, Tau fluor counter)
O=C1Nc2cc(Cl)c(Cl)cc2N2CCNC[C@H]12	RORg inh inconclusive, VP16 counter inconclusive
NC(=O)CF	none (no result: Tau ThT inhib, Tau fibril FP, Tau fluor counter)
Nc1nnc(Sc2ncccc2[N+](=O)[O-])s1	Tau ThT inhib inconclusive
Cc1ccc(OCCn2cccc2/C=C2/C(=O)NC(=O)N(Cc3ccco3)C2=O)cc1	VP16 counter inconclusive (no result: Tau ThT inhib)
C=CCN1CCc2cccc3c2C1Cc1ccc(O)c(O)c1-3 (configuration not stated)	Tau ThT inhib 14µM, Tau fibril FP inconclusive, Tau fluor counter 14µM[quencher] (no result: RORg inh, VP16 counter)
CN1CC[C@@]2(C)c3cc(O)ccc3N(C)[C@@H]12	Tau ThT inhib 14.1µM, Tau fibril FP 20µM, Tau fluor counter inconclusive
CCn1ccnc1CN1CCCC(C(=O)c2cc(F)ccc2OC)C1 (configuration not stated)	RORg inh 2µM, VP16 counter 16µM
CCN(CC)c1ccc(NC(=O)c2cccc(C)c2)cc1S(=O)(=O)Nc1ccccc1OC	Tau ThT inhib inconclusive
Cc1cc(C)cc(NC(=O)CSc2oc(-c3cccs3)nc2S(=O)(=O)c2ccc(Br)cc2)c1	Tau fluor counter inconclusive (no result: RORg inh, VP16 counter)
Cc1cc(O)c2c3c(c(=O)oc2c1)CCC(C)C3 (configuration not stated)	RORg inh inconclusive, VP16 counter 20µM (no result: Tau ThT inhib, Tau fibril FP, Tau fluor counter)
CC(=O)C1CCC2C3CCC4CC(C)(O)CCC4(C)C3CCC12C (configuration not stated)	none (no result: Tau ThT inhib, Tau fibril FP, Tau fluor counter)
Cc1nn(CCC#N)c2c1P(=S)(N1CCCC1)OC(c1ccc(F)cc1)=N2 (configuration not stated)	Tau ThT inhib 32µM, Tau fibril FP inconclusive
O=Nc1ccc(Nc2ccccc2)cc1	VP16 counter inconclusive (no result: Tau ThT inhib, Tau fibril FP, Tau fluor counter)
Cn1nc(OC(=O)Nc2ccc(Cl)cc2)cc1C(F)(F)F	RORg inh inconclusive, Tau fibril FP inconclusive
Cc1cc(S(=O)(=O)NC(C)C)ccc1OCC(=O)N1CCN(Cc2ccc3c(c2)OCO3)CC1	VP16 counter 7.9µM
COc1ccc(C(=O)C2CCCN(C3CSCCSC3)C2)c(C)c1 (configuration not stated)	RORg inh 10µM
CCN(CC)c1ccc(C=C2C(=O)NC(=S)NC2=O)cc1	Tau ThT inhib inconclusive, Tau fluor counter inconclusive
Cc1nc2c(=O)n(C)c(=O)nc-2n(C)n1	RORg inh inconclusive, Tau ThT inhib inconclusive, VP16 counter 3.5µM, Tau fibril FP inconclusive
COc1ccc(C(=O)NCCn2cc(SCc3ccc(C(F)(F)F)cc3)c3ccccc32)cc1OC	Tau ThT inhib inconclusive, Tau fluor counter inconclusive (no result: RORg inh, VP16 counter)
COc1c(C)cc(C(=O)C2CCCN(Cc3cnc(C)s3)C2)cc1C (configuration not stated)	none
O=C(CCCc1nc(-c2ccc(Cl)cc2)no1)NCC1CCCO1 (configuration not stated)	VP16 counter 13µM (no result: Tau ThT inhib, Tau fibril FP, Tau fluor counter)
CCCCCCCCn1sccc1=O	RORg inh 0.45µM, VP16 counter 0.63µM (no result: Tau ThT inhib, Tau fibril FP, Tau fluor counter)
O=C1CC2OCC=C3CN4CCC56c7ccccc7N1C5C2C3CC46 (configuration not stated)	none (no result: Tau ThT inhib, Tau fibril FP, Tau fluor counter)
CC[C@H](CO)NC(=O)[C@H]1C=C2c3cccc4[nH]cc(c34)C[C@@H]2N(C)C1	none (no result: Tau ThT inhib, Tau fibril FP, Tau fluor counter)
CCCCC(=O)Cl	none (no result: Tau ThT inhib, Tau fibril FP, Tau fluor counter)
CC[C@@H](CO)NC(=O)[C@H]1C=C2c3cccc4[nH]cc(c34)C[C@H]2N(C)C1	Tau ThT inhib inconclusive, Tau fluor counter inconclusive
